IDE exosite FP – insulin-degrading enzyme (human) exo-site inhibition; z-score at 20 µM; 6.3% of 17,000 active; P14735; purified IDE, FL-6b probe fluorescence polarization; hits give low values;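 active = z-score of -3 or lower, meaning strong loss of probe binding signal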;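 note: His-tagged human IDE residues 42-1019 made in E. coli with 30 nM FL-6b probe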
Starred values were filed as active, the others as inactive. The sample as a whole holds a higher share of hits than the screen did.

SMILES	IDE exosite FP
CN(C)C(=O)c1cccc(-c2ccc([C@@H]3[C@@H](C#N)N(C(=O)C4CC4)[C@H]3CO)cc2)c1	0.87
O=C(c1cnccn1)N1CC(=O)N2[C@@H](CO)[C@@H](c3ccc(-c4ccc(F)cc4)cc3)[C@@H]2C1	3.1
C[C@@H]1CCCCO[C@H](CN(C)C(=O)Cc2ccccc2)[C@H](C)CN([C@H](C)CO)C(=O)c2cc(NS(C)(=O)=O)ccc2O1	0.61
CCC(=O)N1CC(=O)N2[C@H](C1)[C@H](c1ccc(-c3ccccc3F)cc1)[C@@H]2CO	-3.5*
Cc1ccc(-c2ccccc2[C@@H]2[C@@H](C#N)N(C(=O)Cc3cccnc3)[C@@H]2CO)cc1	2.4
O=C1CN(Cc2ccc(F)cc2)C[C@H]2[C@@H](c3ccc(-c4cccnc4)cc3)[C@H](CO)N12	0.5
CC(C)C#Cc1ccc([C@H]2[C@@H](CO)N3C(=O)CN(C(=O)C4CCCCC4)C[C@@H]23)cc1	0.24
O=C(c1cnccn1)N1CC(=O)N2[C@H](CO)[C@@H](c3ccc(-c4ccc(F)cc4)cc3)[C@H]2C1	0.96
O=C(Nc1cccc(F)c1)N1CC(=O)N2[C@@H](CO)[C@H](c3ccc(-c4ccccc4F)cc3)[C@@H]2C1	-0.94
O=C(c1ccc(F)cc1)N1CC(=O)N2[C@@H](CO)[C@@H](c3ccc(C#CC4CC4)cc3)[C@@H]2C1	1.4
CO[C@H]1CN(C)C(=O)c2cc(NC(=O)c3ccc(Oc4ccccc4)cc3)ccc2OC[C@@H](C)NC[C@H]1C	-7.9*
O=C(C[C@@H]1CC[C@H]2[C@@H](COC[C@H](O)CN2C(=O)c2cnccn2)O1)N1CCN(c2ccccc2)CC1	-0.59
O=C(Cc1ccccc1)N1CC(=O)N2[C@H](C1)[C@@H](c1ccc(C#Cc3ccccc3)cc1)[C@@H]2CO	-2.8
C[C@H]1CN([C@@H](C)CO)C(=O)c2ccccc2-c2ccccc2CO[C@H]1CN(C)Cc1ccc2c(c1)OCCN2C	0.52
CN1CCN(C(=O)C[C@H]2CC[C@@H]3[C@H](COC[C@H](O)CN3Cc3cccc(-c4ccncc4)c3)O2)CC1	-1
N#Cc1cccc(-c2ccc([C@H]3[C@H]4CN(C(=O)Nc5cccc(F)c5)CCCCN4[C@H]3CO)cc2)c1	5.4
COc1ccccc1-c1ccc([C@@H]2[C@H]3CN(C(=O)NC4CCCC4)CCCCN3[C@H]2CO)cc1	-12*
CCCN(C)C[C@H]1OCCCC[C@H](C)Oc2ccc(NC(=O)CCCN(C)C)cc2C(=O)N([C@H](C)CO)C[C@@H]1C	1.3
O=C1CCC(=O)N[C@@H](c2ccc(F)cc2)C/C=C\C[C@H](c2ccc(F)cc2)N1	-0.84
COc1ccc(C#Cc2ccc([C@H]3[C@@H](CO)N4C(=O)CN(C(=O)NC(C)C)C[C@H]34)cc2)cc1	1.4
COC(=O)C[C@@H]1C[C@@H]2c3cc(NC(=O)C4CCOCC4)ccc3O[C@@H]2[C@@H](CO)O1	-0.24
CCC(=O)N1CCCCN2[C@H](CO)[C@H](c3ccc(/C=C/c4ccccc4)cc3)[C@@H]2C1	-7.3*
Cc1ccccc1-c1ccc([C@H]2[C@H]3CN(S(C)(=O)=O)CC(=O)N3[C@H]2CO)cc1	-0.36
COc1ccc(C#Cc2ccc([C@@H]3[C@@H](CO)N4C(=O)CN(C(=O)NC(C)C)C[C@H]34)cc2)cc1	-0.25
CO[C@H](CN(C)Cc1cc(F)ccc1F)[C@H](C)CN([C@H](C)CO)S(=O)(=O)c1ccc(C)cc1	0.57
SMILES	IDE exosite FP
O=C(c1cnccn1)N1CC(=O)N2[C@H](C1)[C@@H](c1ccc(-c3cccc(F)c3)cc1)[C@@H]2CO	-4*
COc1ccccc1-c1cnc2c(c1)C(=O)N([C@H](C)CO)C[C@H](C)[C@H](CN(C)C(=O)CC1CC1)O2	-1.9
O=C(Nc1cccc(F)c1)N1CC(=O)N2[C@H](CO)[C@H](c3ccc(-c4ccccc4)cc3)[C@@H]2C1	-0.74
CCCNC(=O)N1CC(=O)N2[C@@H](CO)[C@@H](c3ccc(C#Cc4ccccc4)cc3)[C@@H]2C1	-1.1
O=C(c1ccc(F)cc1)N1CC(=O)N2[C@@H](CO)[C@@H](c3ccc(-c4cccnc4)cc3)[C@@H]2C1	0.54
N#C[C@H]1[C@@H](c2ccccc2C2=CCCC2)[C@@H](CO)N1C(=O)C1CCC1	2.6
O=C(Nc1cccc(F)c1)N1C[C@@H]2N[C@H](C1)C2c1ccc(-c2cccnc2)cc1 (stereo partly drawn)	1.4
C[C@H](CO)N1C[C@H](C)[C@H](CN(C)Cc2ccc3c(c2)OCCN3C)OCc2ccccc2-c2ccccc2C1=O	1.3
COc1cccc(-c2ccc([C@H]3[C@H]4CN(C(=O)CN5CCOCC5)CC(=O)N4[C@H]3CO)cc2)c1	-3
O=C(NC[C@H]1N[C@@H](CO)[C@H]1c1ccc(-c2ccccc2)cc1)c1ccccc1F	1.1
COCC(=O)Nc1ccc2c(c1)[C@@H]1C[C@@H](CC(=O)N3CCOCC3)O[C@@H](CO)[C@@H]1O2	0.69
C[C@@H]1CCCCO[C@@H](CN(C)C(=O)CCC(F)(F)F)[C@@H](C)CN([C@H](C)CO)C(=O)c2cc(NC(=O)C3CCCCC3)ccc2O1	0.11
N#C[C@H]1[C@@H](c2ccccc2C2=CCCC2)[C@@H](CO)N1C(=O)Cc1ccncc1	0.66
O=C(c1ccc2c(c1)OCO2)N1CCCCN2[C@@H](CO)[C@@H](c3ccc(-c4ccccc4)cc3)[C@@H]2C1	0.41
CC(C)NC(=O)N1CCCCN2[C@H](CO)[C@H](c3ccc(Br)cc3)[C@@H]2C1	2.4
CCCNC(=O)C[C@H]1CC[C@H]2[C@@H](COC[C@H](O)CN2Cc2ccncc2)O1	0.43
CC(=O)N1[C@H](CO)[C@H](c2ccccc2)[C@@H]1CN(C(=O)c1ccc(F)cc1)C(C)C	4.8
O=C(C[C@H]1CC[C@H](NC(=O)C2CCOCC2)[C@@H](CO)O1)NCC1CCCCC1	2.4
O=C(c1cnccn1)N1CC(=O)N2[C@H](CO)[C@H](c3ccc(/C=C/c4ccccc4)cc3)[C@@H]2C1	-5.3*
CCC(=O)N1CC(=O)N2[C@H](CO)[C@@H](c3ccc(C#CCc4ccccc4)cc3)[C@H]2C1	0.71
O=C(c1ccccn1)N1CC(=O)N2[C@H](C1)[C@@H](c1ccc(C#Cc3ccccc3)cc1)[C@@H]2CO	-2.9
COc1ccccc1-c1ccc([C@H]2[C@@H](CO)N3CCCCN(C(=O)NC4CCCC4)C[C@H]23)cc1	-19*
O=C(NC[C@H]1N[C@H](CO)[C@H]1c1ccc(-c2ccccc2F)cc1)c1ccccn1	-4.7*
O=C(C1CC1)N1CC(=O)N2[C@@H](CO)[C@@H](c3ccc(C#Cc4cccc(F)c4)cc3)[C@@H]2C1	-4.7*
CO[C@H]1CC[C@@H]2CCOc3ccc(C#N)cc3C(=O)N(C)C[C@@H](c3ccccc3)CC(=O)N(C)C[C@H]1O2	-0.95
SMILES	IDE exosite FP
CCNC(=O)[C@@H]1[C@@H](CO)[C@@H]2Cn3c(ccc(/C=C/c4ccccc4)c3=O)[C@H]1N2C(=O)c1ccncc1	2
CC(=O)N1CC2(C1)[C@@H](c1ccccc1)[C@H](CO)N2C(=O)Cc1ccccc1	0.17
CO[C@H]1CN(C)C(=O)c2cc(NC(=O)Cc3ccccc3)ccc2OC[C@H](C)N(C(=O)c2ccccc2F)C[C@@H]1C	0.47
COc1ccccc1-c1ccc([C@@H]2[C@@H](CO)N3CCCCN(C(=O)NC4CCCC4)C[C@@H]23)cc1	-4.7*
COc1ccccc1-c1ccc([C@@H]2[C@H](CO)N3CCCCN(C(=O)c4ccncc4)C[C@@H]23)cc1	-13*
CCCC#Cc1ccc([C@@H]2[C@@H](CO)N3C(=O)CN(S(=O)(=O)c4ccccc4C)C[C@@H]23)cc1	-0.78
CCc1csc(N2[C@@H](C#N)[C@H](c3ccc(C#Cc4ccc(F)cc4)cc3)[C@@H]2CO)n1	3.4
O=C(c1ccc(F)cc1)N1CC(=O)N2[C@H](CO)[C@@H](c3ccc(-c4cccnc4)cc3)[C@@H]2C1	-0.17
O=C(C1CCCCC1)N1CC(=O)N2[C@H](CO)[C@@H](c3ccc(-c4cccnc4)cc3)[C@H]2C1	-0.58

Screens deposited in PubChem by Broad Institute.
